# Data: PubChem BioAssay (NCATS)
# Several values for one entry are separate records, joined by “and”; a condition that tells them apart may be missing. Equal entries are not always repeated. Results filed as inconclusive are left out. Where a call stands in place of a potency, no number is given. Where a structure was tested more than once in an assay, its records may differ in their call. Activity calls are given as the source filed them. Calls follow the shape of the dose curve; as a rule, active = well fitted curve in the direction sought with a large enough effect; inconclusive = small, poorly fitted or top-dose-only effect, or another doubt; inactive = no such curve, though single readings can be large; an effect the other way counts as inactive or inconclusive.
# Legend:
# [1] = qHTS assay for measurement of the activity of small molecule inhibitors on Zika virus induced Caspase-3 activity in human astrocytoma cells (AID 1224859)
# Procedure, shortened: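 Human SNB-19 astrocytoma cells in RPMI 1640 with 10% FBS receive compound one hour ahead of Zika virus at 2 FFU/cell. After 6 h infection, caspase-3/7 activity is detected by Caspase-Glo luminescence.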
# [2] = P-glycoprotein substrates identified in KB-8-5-11 adenocarcinoma cell line, qHTS therapeutic library screen (AID 1346987); also: nearly all actives have a fitted effect of over 65% in size; also: potency is read from the fitted curve at half-maximal effect
# Procedure, shortened: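 Luminescence from CellTiter-Glo, read 5 min after addition, quantified survival of KB-8-5-11 (P-gp-overexpressing) cells exposed to compounds for 72 h. AC50 was derived from concentration-response curves.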
# [3] = NS1 protein of Zika virus - qHTS assay to identify small molecule inhibitors in human HEK 293 cells (AID 1347053); also: nearly all actives have a fitted effect of over 55% in size; also: potency is read from the fitted curve at half-maximal effect
# Procedure, shortened: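 In this cell-based screen, HEK 293 cultures received compound for one hour before Zika MR766 at MOI = 0.5. NS1 was quantified 24 hours later by TR-FRET, normalized to virus-free wells and infected wells.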
# [4] = qHTS of pediatric cancer cell lines to identify multiple opportunities for drug repurposing: Primary screen for TC32 cells (AID 1347089); also: nearly all actives have a fitted effect of over 60% in size; also: potency is read from the fitted curve at half-maximal effect
# Procedure, shortened: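 A viability screen of TC32 cells was run over 48 h, with primary MIPE doses spanning 0.78 nM–46 µM and NPC doses 0.59 nM–46 µM. ATP luminescence (CellTiter-Glo) served as the read-out.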
# [5] = qHTS assay to identify small molecule inhibitors of chordoma cells - UCH-2 (AID 1259356); also: series mostly up to about 46 µM
# [6] = qHTS of pediatric cancer cell lines to identify multiple opportunities for drug repurposing: Primary screen for DAOY cells (AID 1347090); also: nearly all actives have a fitted effect of over 55% in size; also: potency is read from the fitted curve at half-maximal effect
# Procedure, shortened: (§1)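 Eight- or eleven-point concentration series, 48 h treatment at 37 degrees C in growth media; readout CellTiter-Glo luminescence. Potency and efficacy were taken from the concentration-response curves.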
# [7] = qHTS of pediatric cancer cell lines to identify multiple opportunities for drug repurposing: Primary screen for SJ-GBM2 cells (AID 1347091); also: potency is read from the fitted curve at half-maximal effect
# Procedure, shortened: as §1
# [8] = P-glycoprotein substrates identified in KB-3-1 adenocarcinoma cell line, qHTS therapeutic library screen (AID 1346986); also: nearly all actives have a fitted effect of over 60% in size
# Procedure, shortened: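 72 h cell-killing screen, 500 cells/well, CellTiter-Glo luminescence. Paired lines KB-3-1/KB-8-5-11; P-gp dependence checked by tariquidar co-treatment and HEK-293 MDR-19 versus empty-vector cells.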
# [9] = Identifying Small Molecule Inhibitors of Pancreatic Cancer Stem Cells (Panc1, Spheroid) (AID 1259359); details: Panc1 spheroid cancer stem cell viability;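 also: potency is read from the fitted curve at half-maximal effect; compound exposure lasted 48 h before reading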
# Procedure, shortened: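 Viability is scored by CellTiter-Glo luminescence 48 h after dosing, expressed as percent activity against vehicle and no-cell references. Spheroid formats rely on cells cultured 14 days in stem cell media beforehand.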
# [10] = qHTS Screen of the MIPE 4.0 Collection Against Ewings Sarcoma (RDES) (AID 1259252); also: nearly all actives have a fitted effect of over 35% in size; also: potency is read from the fitted curve at half-maximal effect
# Procedure, shortened: (§2)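 Compound titrations go onto adherent log-phase cells 4 h after seeding, incubate 48 h at 37C, then CellTiter-Glo luminescence reports viability relative to DMSO and cell-free controls.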
# [11] = qHTS Screen of the MIPE 4.0 Collection Against Ewings Sarcoma (TC71) (AID 1259253); also: nearly all actives have a fitted effect of over 40% in size; also: potency is read from the fitted curve at half-maximal effect
# Procedure, shortened: as §2
# [12] = qHTS Screen of the MIPE 4.0 Collection Against Ewings Sarcoma (EW8) (AID 1259255); also: nearly all actives have a fitted effect of over 35% in size; also: potency is read from the fitted curve at half-maximal effect
# Procedure, shortened: as §2
# [13] = qHTS Screen of the MIPE 4.0 Collection Against Ewings Sarcoma (TC32) (AID 1259256); also: nearly all actives have a fitted effect of over 45% in size; also: potency is read from the fitted curve at half-maximal effect
# Procedure, shortened: as §2
structure (smiles),measurement,setting,value
COCCOC(=O)C1=C(C)NC2=C(C(=O)CC(c3ccccc3OC)C2)C1c1cccc(O)c1 (stereo not drawn),Potency,[1],inactive
same,Potency,[2],inactive
same,Potency,[3],inactive
CCn1c(C(=O)N(C2CC2)C2CC2)cc2c3c(ncn3C)c(Nc3cc(C)n(C)n3)nc21,Potency,[1],inactive
same,Potency,[2],inactive
same,Potency,[3],inactive
same,Potency,[4],inactive
OC[C@@H](O)[C@H](O)[C@H](O)[C@@H](O)CO,Potency,[1],inactive
same,outcome,[5],inactive
same,Potency,[2],inactive
same,Potency,[3],inactive
same,Potency,[4],inactive
same,Potency,[6],inactive
same,Potency,[7],inactive
Cc1ccc([C@@H]2O[C@H](CO)[C@@H](O)[C@H](O)[C@@H]2O)cc1Cc1ccc(-c2ccc(F)cc2)s1,Potency,[1],inactive
same,Potency,[8],inactive
same,Potency,[2],inactive
same,Potency,[4],inactive
same,Potency,[6],inactive
Oc1ccc(C2CCN(c3ccnc4ccccc34)CC2)cc1O,Potency,[1],inactive
same,Potency,[2],inactive
same,Potency,[3],inactive
same,Potency,[4],inactive
CC(C)[C@H](CO)Nc1nc(Nc2ccc(C(=O)O)c(Cl)c2)c2ncn(C(C)C)c2n1,Potency,[1],inactive
same,Potency,[8],inactive
same,Potency,[2],inactive
same,Potency,[3],inactive
COCCCCC(=NOCCN)c1ccc(C(F)(F)F)cc1,Potency,[1],inactive
same,outcome,[5],inactive
same,Potency,[2],20.9 µM (active)
same,Potency,[4],inactive
same,Potency,[7],inactive
CC(C)(C(=O)NCC(F)(F)C(F)(F)F)C(=O)N[C@@H]1C(=O)Nc2ccccc2-c2ccccc21,Potency,[1],inactive
same,Potency,[9],0.0015 µM (active)
same,Potency,[8],inactive
same,Potency,[2],inactive
same,Potency,[3],inactive
same,Potency,[4],inactive
same,Potency,[6],18.7 µM (active)
same,Potency,[7],1.05 µM (active)
CCN(CC)CCOc1ccc(C(=C(Cl)c2ccccc2)c2ccccc2)cc1,Potency,[1],inactive
same,Potency,[8],inactive
same,Potency,[2],inactive
same,Potency,[3],inactive
same,Potency,[4],inactive
same,Potency,[6],inactive
CC[C@]1(O)C[C@@H]2CN(CCc3c([nH]c4ccccc34)[C@@](C(=O)OC)(c3cc4c(cc3OC)N(C)[C@H]3[C@@](O)(C(=O)OC)[C@H](OC(C)=O)[C@]5(CC)C=CCN6CC[C@]43[C@@H]65)C2)C1,Potency,[1],inactive
same,outcome,[5],inactive
same,Potency,[2],5.8 µM (active) and 5.17 µM (active) and 1.16 µM (active)
same,Potency,[3],inactive
same,Potency,[4],118 nM (active) and 592 nM (active)
same,Potency,[6],26.6 nM (active) and 133 nM (active)
same,Potency,[7],0.075 µM (active)
Cc1cccc(Nc2nc(-c3ccncc3)cs2)c1,Potency,[1],inactive
same,Potency,[4],inactive
same,Potency,[7],16.6 µM (active)
CO[C@H]1C[C@@H]2CC[C@@H](C)[C@@](O)(O2)C(=O)C(=O)N2CCCC[C@@H]2C(=O)O[C@H]([C@H](C)C[C@@H]2CC[C@H](OC(=O)C(C)(CO)CO)[C@H](OC)C2)CC(=O)[C@H](C)C=C(C)[C@@H](O)[C@@H](OC)C(=O)[C@H](C)C[C@H](C)C=CC=CC=C1C,Potency,[1],inactive
same,Potency,[7],11.8 µM (active)
COc1cccc2c1CCCC2CCCN1CCN(C2CCCCC2)CC1 (stereo not drawn),Potency,[1],inactive
same,Potency,[4],inactive
same,Potency,[6],inactive
same,Potency,[7],18.7 µM (active)
O=C1c2ccccc2-[n+]2ccc3c([nH]c4ccccc43)c21,Potency,[10],1.05 µM (active)
same,Potency,[11],0.935 µM (active)
same,Potency,[12],1.18 µM (active)
same,Potency,[13],0.743 µM (active)
same,Potency,[2],3.32 µM (active)
same,Potency,[3],1.05 µM (active)
same,Potency,[4],4.66 µM (active)
same,Potency,[6],2.96 µM (active)
same,Potency,[7],0.833 µM (active)
Cc1ccc(F)c(NC(=O)Nc2ccc(-c3cccc4[nH]nc(N)c34)cc2)c1,Potency,[1],inactive
same,Potency,[2],23.5 µM (active)
same,Potency,[3],inactive
same,Potency,[6],23.5 µM (active)
same,Potency,[7],23.5 µM (active)
C=CCc1ccc(O)c(-c2ccc(O)c(CC=C)c2)c1,Potency,[1],inactive
same,Potency,[4],inactive
Cc1c[nH]c(C=C2C(=O)Nc3ccccc32)c1CCC(=O)O,Potency,[1],inactive
same,Potency,[3],inactive
same,Potency,[4],inactive
same,Potency,[6],inactive
same,Potency,[7],18.7 µM (active)
OC[C@H]1O[C@@H](n2cnc3c2NC=NC[C@@H]3O)C[C@H]1O,Potency,[1],inactive
same,Potency,[2],inactive
same,Potency,[3],inactive
same,Potency,[4],inactive
same,Potency,[7],inactive
NC(CO)(CO)CCc1ccc(Sc2cccc(OCc3ccccc3)c2)cc1Cl,Potency,[1],inactive
same,Potency,[2],20.9 µM (active)
same,Potency,[3],9.35 µM (active)
same,Potency,[6],23.5 µM (active)
same,Potency,[7],18.7 µM (active)
N#CC(=C(N)Sc1ccccc1N)C(C#N)=C(N)Sc1ccccc1N,Potency,[1],inactive
same,Potency,[3],inactive
same,Potency,[4],inactive
same,Potency,[6],23.5 µM (active)
CO[C@H]1C[C@@H]2CC[C@@H](C)[C@@](O)(O2)C(=O)C(=O)N2CCCC[C@@H]2C(=O)O[C@H]([C@H](C)C[C@@H]2CC[C@H](OP(C)(C)=O)[C@H](OC)C2)CC(=O)[C@H](C)C=C(C)[C@@H](O)[C@@H](OC)C(=O)[C@H](C)C[C@H](C)C=CC=CC=C1C,Potency,[1],inactive
same,Potency,[3],inactive
same,Potency,[6],inactive
CC(=O)Nc1ccc([C@H](C)C(=O)Nc2ncc(C(C)C)s2)cc1,Potency,[10],2.96 µM (active)
same,Potency,[11],2.96 µM (active)
same,Potency,[12],5.9 µM (active)
same,Potency,[13],4.18 µM (active)
same,Potency,[9],8.33 µM (active)
same,Potency,[2],3.72 µM (active) and 3.66 µM (active)
same,Potency,[3],3.72 µM (active)
same,Potency,[4],16.5 µM (active)
same,Potency,[6],1.48 µM (active)
same,Potency,[7],0.743 µM (active)
CC(C)n1cnc2c(NCCCCCCNC(=O)OC(C)(C)C)nc(NCCO)nc21,Potency,[1],inactive
same,Potency,[3],inactive
same,Potency,[4],inactive
CC(=O)N(C)C1(c2ccccc2)CCN(CCC[C@]2(c3ccc(Cl)c(Cl)c3)CCCN(C(=O)c3ccccc3)C2)CC1,Potency,[10],26.4 µM (active)
same,Potency,[11],20.9 µM (active)
same,Potency,[12],23.5 µM (active)
same,Potency,[13],26.4 µM (active)
same,Potency,[2],10.5 µM (active) and 13 µM (active)
same,Potency,[3],26.4 µM (active)
C[C@H](NC(=O)C(=O)Nc1ccccc1C(C)(C)C)C(=O)N[C@@H](CC(=O)O)C(=O)COc1c(F)c(F)cc(F)c1F,Potency,[10],inactive
same,Potency,[11],inactive
same,Potency,[12],inactive
same,Potency,[13],inactive
same,Potency,[8],inactive
same,Potency,[2],inactive
same,Potency,[3],inactive
same,Potency,[4],inactive
same,Potency,[7],inactive
CCc1ccc(C=C2SC(=S)NC2=O)cc1,Potency,[10],inactive
same,Potency,[11],inactive
same,Potency,[12],inactive
same,Potency,[13],inactive
same,Potency,[2],inactive
same,Potency,[3],inactive
same,Potency,[4],inactive
same,Potency,[6],inactive
COc1cc(Nc2ncc(F)c(Nc3ccc4c(n3)NC(=O)C(C)(C)O4)n2)cc(OC)c1OC,Potency,[1],inactive
same,Potency,[2],2.59 µM (active) and 18.4 µM (active) and inactive
same,Potency,[4],inactive
same,Potency,[7],3.72 µM (active)
O=C(N[C@@H](c1ccccc1)[C@@H]1CCCCN1)c1cccc(C(F)(F)F)c1Cl,Potency,[1],inactive
same,Potency,[2],inactive
same,Potency,[3],inactive
same,Potency,[4],inactive
same,Potency,[6],inactive
same,Potency,[7],inactive
CO[C@H]1C[C@@H]2CC[C@@H](C)[C@@](O)(O2)C(=O)C(=O)N2CCCC[C@@H]2C(=O)O[C@H]([C@@H](C)C[C@@H]2CC[C@H](O)[C@H](OC)C2)CC(=O)[C@H](C)C=C(C)[C@@H](O)[C@@H](OC)C(=O)[C@H](C)C[C@H](C)C=CC=CC=C1C,Potency,[1],inactive
same,Potency,[4],inactive
same,Potency,[6],inactive
NC(=O)c1cccc(-c2cc(Nc3ccc(OC(F)(F)F)cc3)ncn2)c1,Potency,[1],inactive
same,Potency,[2],inactive
same,Potency,[4],inactive
same,Potency,[7],inactive
